Experimental data from PubChem BioAssay AID1259415 (National Center for Advancing Translational Sciences (NCATS), 2018).
Out of some 410,000 compounds screened, about 18,000 (4.4%) were called active. Inconclusive results (about 7%) are left out. Rule as the data show it: active = activity change below about -60%; inconclusive = no clear call, values can overlap the other calls; inactive = above about -39%. The sample as a whole holds a higher share of actives than the screen did.

Experiment: qHTS Assay for inhibitors of the human cytomegalovirus (HCMV)
Settings: HFF cells, HCMV-luciferase reporter, 72 h; at 57.5 µM; hits give low values
Source text: NCGC Assay Overview: Infection with human cytomegalovirus (HCMV) continues to pose significant threats for pregnant women and immunocompromised hosts. HCMV causes serious morbidity and mortality in transplant recipients, and congenital HCMV is the leading infectious cause of mental retardation and deafness in children. In the 1990s, the annual costs associated with the disease burden of congenital CMV were estimated at around $2 billion. A HCMV vaccine is not available yet and HCMV therapies result in intolerable side effects and emergence of drug resistant viruses. […] Towards this goal we have developed and characterized a luciferase HCMV reporter that was initially used in 96 well plates and then optimized to 1536-well plates for utilization in screening of the MLSMR collection, the NGCG diversity collection and the NCGC Pharmaceutical Collection of approved and investigational drugs.
NCGC Assay Protocol Summary:
This is a cell-based assay for HCMV inhibition in HFFs cells. The screening used 2 compound doses and the HCMV-luciferase at MOI of 1 PFU/cell. Cells were treated and infected with HCMV. At 72 h post infection cell lysates were collected and luciferase activity was determined using the Glomax-Multi + Detection System (Promega, Madison, WI). Data were normalized to the controls for basal activity (buffer only) and known HCMV inhibitors Salinmoycin.
1536-well assay protocol for the assay:
(1) Add 3 ul CMV/HFF cell culture. 1000 cells/well in DMEM nirmal media.
(2) Incubate 16 hr at 37C.
(3) Add 23 nl control compound, 10uM of Salinomycin.
(4) Add 23 nl compounds in DMSO solution.
(5) Add 3 ul CMV suspension. Final 1 puf/ul, Virus stock 2000pfu/ul
(6) Incubate 72 hrs at 37C.
(7) Add 4 ul OneGlo Luc Reagent.
(8) Incubate 5 min at room temperature.
% is scaled to controls: 0 for no effect and ±100 for the full control effect.

Row | SMILES | activity change, negative = inhibition
1 | CNS(=O)(=O)c1ccc(N2CCCC2=O)c([N+](=O)[O-])c1 | -21% (inactive)
2 | Cc1cc(Br)ccc1NC(=O)Cn1cnc2sc(C)c(S(=O)(=O)N3CCN(C)CC3)c2c1=O | 0.161% (inactive)
3 | COc1cccc(NC(=O)Cn2c(=O)cc(C)c3c(C)nn(-c4cccc(F)c4)c32)c1 | 2.05% (inactive)
4 | CCOC(=O)C1CCN(c2csc3ccc(C)cc3c2=O)CC1 | -4.71% (inactive)
5 | O=C(NC1CCN(Cc2ccccc2)CC1)c1cc(Br)c(Br)[nH]1 | -22.7% (inactive)
6 | Cc1ccc(-c2nc(S(=O)(=O)c3ccc(C)cc3)c(N3CCCCCC3)o2)cc1 | -3.36% (inactive)
7 | Cc1cccc(Cn2c(CN3CCC(C(=O)NCc4ccccc4Cl)CC3)cc3ccccc32)c1 | -4.28% (inactive)
8 | O=C(NCCc1ccc(Cl)cc1)c1ccc2c(c1)N(Cc1ccc(F)cc1)C(=O)CS2 | 2.62% (inactive)
9 | O=C(c1ccc(CN2CCOCC2)cc1)N1CCN(c2ccccc2F)CC1 | 16.2% (inactive)
10 | COc1cccc(CNc2nc(C(F)(F)F)nc3ccccc23)c1 | -73.3% (active)
11 | Cc1ccccc1NC(=O)Cn1c(=O)n(Cc2ccco2)c(=O)c2ccc(C(=O)NC3CCCC3)cc21 | 36.1% (inactive)
12 | CC(=O)c1ccc(NC(=O)CCNS(=O)(=O)c2cc(Br)cnc2N)cc1 | 31.8% (inactive)
13 | Cc1[nH]nc(-c2ccc(OCc3cnn(-c4ccccc4)c3)cc2O)c1Oc1ccc(Cl)cc1 | -95.2% (active)
14 | Oc1cccc2cc(-c3ccncc3)cnc12 | -101% (active)
15 | O=C(NCCN1CCN(Cc2ccccc2)CC1)c1cc2c(=O)[nH]c3ccccc3c2s1 | -8.01% (inactive)
16 | Cc1ccc(CNC(=O)Nc2nnc([C@H]3C[C@H](O)[C@@H](CO)O3)s2)cc1 | -100% (active)
17 | COc1ccc(CCC(=O)N2CCN(S(=O)(=O)c3ccc(OC)cc3)CC2)cc1 | -31.5% (inactive)
18 | COC(=O)c1ccc(C2C(C(=O)Nc3ccccc3)=C(C)Nc3nc4ccccc4n32)cc1 (stereo not given) | 1.76% (inactive)
19 | Cc1ccc(CN2COc3cc(C)c4c(oc(=O)c5ccccc54)c3C2)cc1 | 8.87% (inactive)
20 | CCc1c(C)nc2ncnn2c1N1CCC(C(=O)NCc2ccc3c(c2)OCO3)CC1 | -29.2% (inactive)
21 | O=C(COC(=O)c1cc(S(=O)(=O)N2CCOCC2)ccc1F)NC1CC1 | -20.2% (inactive)
22 | CCn1c(SCC(=O)NC2CCCC2)nnc1-c1ccoc1C | -17.9% (inactive)
23 | Cn1c(=O)c2c(ncn2CC(=O)Nc2cccc(C(F)(F)F)c2)n(C)c1=O | 2.82% (inactive)
24 | CCc1cc2c(NC(Cc3ccccc3)C(=O)O)ncnc2s1 (stereo not given) | 32.8% (inactive)
25 | CCc1nn(-c2cc(Oc3cccc4ccccc34)nc(-c3ccccc3)n2)c(N)c1C#N | -68% (active)
26 | Cc1ccc(NC(=O)Cn2c(=O)n(-c3ccccc3)c(=O)c3c4c(sc32)CCCC4)cc1 | 2.61% (inactive)
27 | COc1cc2c(cc1OC)C(=O)NCC(C)(C)O2 | -102% (active)
28 | CCOC(=O)c1ccc(NC(=O)Cn2c(=O)cc(C)c3c(C)nn(-c4cccc(F)c4)c32)cc1 | 2.32% (inactive)

Row | SMILES | activity change, negative = inhibition
29 | CN(c1ccccc1)S(=O)(=O)c1ccc(C(=O)NCc2cccnc2)cc1 | -0.899% (inactive)
30 | COCCNC(=O)c1ccc2c(c1)ncn2-c1ccc(C)c(Cl)c1 | 52.5% (inactive)
31 | COc1ccc([N+](=O)[O-])cc1NCC(=O)c1ccc(C)cc1 | 23.3% (inactive)
32 | CC1(C)C(=O)CCC2(C)C1=CCC1C2C(=O)CC2(C)C1CCC2(O)C(=O)CO (stereo not given) | -4.43% (inactive)
33 | CN(C(=O)CN1CCN(c2cc(-c3ccc(OCc4ccccc4)cc3)ncn2)CC1)c1ccccc1 | -71.2% (active)
34 | O=C(Nc1ccc(CN2CCOCC2)cc1)c1cc(Cl)ccc1Cl | -13.5% (inactive)
35 | CC(=O)c1ccc(NC(=O)C2CCN(S(=O)(=O)c3c(C)noc3/C=C/c3ccc(C)cc3)CC2)cc1 | 8.22% (inactive)
36 | Cc1cc2c(cc1C)N1C(=O)c3cc4ccccc4cc3NC(=O)C1C(=O)N2 (stereo not given) | -73.2% (active)
37 | Cc1ccc(-n2nc3c(=O)n(C(C)C(=O)NCc4ccc5c(c4)OCO5)nc(C)c3c2C)cc1 (stereo not given) | -83.4% (active)
38 | Cc1nnc(NCc2ccccc2)c2c1nnn2Cc1ccc(F)cc1 | -5.95% (inactive)
39 | CCOc1ccc(CCNC(=O)C2CCN(c3ccc(N4CCOCC4)nn3)CC2)cc1OCC | 2.74% (inactive)
40 | Cc1ccccc1OCCC(=O)OCC(=O)NC(C)c1ccccc1 (stereo not given) | 145% (inactive)
41 | CCN(C(=O)COC(=O)c1cc(NS(=O)(=O)c2ccc(Cl)c([N+](=O)[O-])c2)ccc1O)C1CCCCC1 | -23% (inactive)
42 | CCOc1ccc(NC(=O)C2CCN(S(=O)(=O)c3cc(-c4noc(C)n4)ccc3C)CC2)cc1 | 10.9% (inactive)
43 | CCOc1ccc(C(=O)/C=C/c2cn(CC(O)CN3CCCCCC3)c3ccccc23)cc1 (stereo not given) | -29% (inactive)
44 | CCn1c(C)c(C)c2cc(C(=O)NCCc3cc(OC)ccc3OC)ccc21 | 0% (inactive)
45 | NS(=O)(=O)c1ccc(CCNC(=O)COC(=O)COc2cccc(C(F)(F)F)c2)cc1 | -3.4% (inactive)
46 | CN(C)CCNC(=O)c1ccc(Cl)c2cc3ccccc3nc12 | -98.5% (active)
47 | CCc1ccc(CNC(=O)C2CCN(c3nnc(C)c4c(C)n(-c5ccc(C)cc5)nc34)CC2)cc1 | -8.15% (inactive)
48 | COc1cc(C(=O)NCCS(=O)(=O)N2CCN(c3ccccc3)CC2)cc(OC)c1OC | 38.7% (inactive)
49 | CC(=O)N1CCCc2ccc(NS(=O)(=O)c3ccc(F)cc3F)cc21 | 51.5% (inactive)
50 | COC(=O)c1ccc(NC(=S)NN2CCOCC2)cc1 | 35.3% (inactive)
51 | O=C(NCc1cccnc1)C(=O)NCC(c1cccnc1)N1CCN(c2ccccc2)CC1 (stereo not given) | 5.63% (inactive)
52 | CCOc1ccccc1Nc1nnc(SCc2ccc(C(=O)OC)o2)s1 | -61.9% (active)
53 | CC(=O)Nc1ccc(C(=O)Nc2cccc(S(=O)(=O)NC3=NCCC3)c2)cc1 | -22.7% (inactive)
54 | CCOc1cccc(/C=C/c2ccc3ccccc3n2)c1OC(C)=O | -79.7% (active)
55 | Cn1c2ccccc2c2cc(/C=C(\NC(=O)c3ccccc3)C(=O)NCC(=O)O)ccc21 | -0.653% (inactive)
